Cycloheximide cs: counter-screen for Shiga toxin inhibitors: cycloheximide protein synthesis inhibition | cell reporter, cycloheximide protein synthesis inhibition counterscreen | max response, % | 300,000 compounds, 12% hits; in the data active = max response mostly above about 13%, no sharp cut-off; inactive = mostly below about 14%; note: read at 38.3 µM for the half of the compounds with a filed dose
FMDV antiviral: foot and mouth disease virus antiviral activity; FMDV antiviral cell-based qHTS; Potency, µM (doses to about 57.9 µM), hits mostly inhibitors; 410,000 compounds, 1.2% hits; calls by dose curve; tested in HEK293T cells; note: read-out not given here; nearly all actives have a fitted effect of over 45% in size
HCV inh: HCV inhibition | 340,000 compounds, 3.4% hits | Huh7.5.1 HCVcc-Cre infection, luciferase reporter, 44 h | AID 651820 | Potency, µM (titrated, usually from 41.8 µM), actives largely listed as inhibitors; active = well fitted inhibition curve with a large enough effect; inconclusive = small, poorly fitted or top-dose-only effect, or another doubt; inactive = no such curve, though single readings can be large or run the other way
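Luciferase read-out (15 sec integration) after a 15 min room-temperature substrate step quantifies HCVcc-Cre infection. Cells, 1,000 per well, had compound added 4 h post-plating, then virus at ~0.5 moi, and were cultured 44 h.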
MARV entry inh: Marburg virus entry inhibition; Marburg virus pseudotyped entry inhibition, cell reporter; Potency, µM (doses to about 37.8 µM), usual class: inhibitors; 300,000 compounds, 1.8% hits; calls by dose curve; tested in HEK293 cells
Shiga inhibitor: inhibitors of Shiga toxin in Vero cells | inhibition, % at 38.7 µM | 290,000 compounds, 9.2% hits | Vero cells, Shiga toxin protein synthesis inhibition reporter; in the data active = inhibition mostly above about 28%, no sharp cut-off; inactive = mostly below about 43%
Lassa entry inh: Lassa virus entry inhibition; 300,000 compounds, 1.2% hits; Potency, µM (doses to about 37.9 µM), most hits filed as inhibitors; Lassa virus pseudotype entry inhibition, cell reporter; AID 540256; calls by dose curve; tested in HEK293 cells; note: nearly all actives have a fitted effect of over 50% in size
Of the large screens only hits and unclear results are named; the others gave an inactive call. Only some compounds are listed: those with a hit (about 13% of all), similar ones and a draw of the others.

CCC(=O)Nc1cc(C(=O)O)ccc1Sc1ccccc1	none
Cc1cccc(OCC2=NS(=O)(=O)c3ccccc3N2)c1	Cycloheximide cs 38, Shiga inhibitor 106
COc1ccccc1C(=O)Nc1ccc(S(=O)(=O)N2CCc3ccccc32)cc1	MARV entry inh inconclusive (no result: FMDV antiviral)
COC(=O)Nc1nncs1	none (no result: MARV entry inh, Lassa entry inh)
CCOC(=O)C1CCCN(Cc2ccc(OCc3ccccc3)c(OC)c2)C1 (stereo not drawn)	Cycloheximide cs 18 (no result: MARV entry inh, Shiga inhibitor, Lassa entry inh)
CN1c2ccccc2N(C)C1c1c(O)ccc2ccccc12	none
COc1ccc(C2C(C#N)=C(N)Oc3cc4c(cc32)OCO4)cc1 (stereo not drawn)	MARV entry inh 5.8µM, Lassa entry inh inconclusive (no result: FMDV antiviral)
Cc1cc(/C(N)=N/OC(=O)c2cccc(Cl)c2)no1	Cycloheximide cs 58.9, MARV entry inh inconclusive, Shiga inhibitor 111.3, Lassa entry inh inconclusive
COc1cc(/C=N/NC(=O)NC2CCCCC2)cc(OC)c1O	none (no result: MARV entry inh, Lassa entry inh)
COc1ccc(CNc2ncnc3ccc(-c4cccc(C#N)c4)cc23)c(OC)c1	none (no result: Cycloheximide cs, HCV inh, MARV entry inh, Shiga inhibitor, Lassa entry inh)
CCOc1ccc(Br)cc1S(=O)(=O)N1CCC(C(N)=O)CC1	none
Nc1c2c(nc3ccccc13)N(C1CCCCC1)CC2	HCV inh 0.316µM, MARV entry inh 10µM
Cc1cc(C(=O)NC2=NCCS2)cs1	Cycloheximide cs 41, Shiga inhibitor 66, Lassa entry inh inconclusive
O=C(NNC(=O)C1C2C=CC(C2)C1C(=O)O)c1cc(Cl)ccc1O (stereo not drawn)	Cycloheximide cs 19
N/C(=N/OC(=O)c1ccc(Cl)cc1)c1ncc([N+](=O)[O-])s1	Cycloheximide cs 25.7, HCV inh inconclusive, Shiga inhibitor 66.4 (no result: MARV entry inh, Lassa entry inh)
O=C(CNC(=O)c1ccc(Cl)cc1Cl)OCC(=O)c1ccc2c(c1)OCCO2	Cycloheximide cs 31.0, Shiga inhibitor 73.2
CCOC(=O)c1ccc(N2Cc3ccccc3C2)cc1O	Cycloheximide cs 46, HCV inh inconclusive, Shiga inhibitor 65 (no result: FMDV antiviral)
Nc1nc(N)c2cc(Sc3ccc4ccccc4c3)ccc2n1	FMDV antiviral inconclusive, HCV inh 11.2µM (no result: MARV entry inh, Lassa entry inh)
O=C(Nc1ccc(F)cc1)c1ccc2ncsc2c1	Cycloheximide cs 59.4, Shiga inhibitor 90.8 (no result: MARV entry inh, Lassa entry inh)
COc1ncc2nc(-c3cc(F)cc(F)c3)c(=O)n(C3CC3)c2n1	none (no result: Cycloheximide cs, HCV inh, MARV entry inh, Shiga inhibitor, Lassa entry inh)
Cc1nn(CC(=O)NNC(=O)c2ccc(Br)cc2)c(C)c1[N+](=O)[O-]	none (no result: Cycloheximide cs, MARV entry inh, Shiga inhibitor, Lassa entry inh)
COc1cccc(CCNC(=O)CCc2nnc(Cc3cc(OC)ccc3OC)o2)c1	Cycloheximide cs 27.6, Shiga inhibitor 22.8 (no result: MARV entry inh, Lassa entry inh)
CSC1=N/C(=C/c2ccc(-n3cncn3)cc2)C(=O)N1	none
Cc1ccc(-n2nc3c(=O)n(CC(=O)NC(C)CCc4ccccc4)nc(C)c3c2C)cc1 (stereo not drawn)	FMDV antiviral inconclusive, HCV inh 2.2µM (no result: MARV entry inh, Lassa entry inh)
CCN(CC)C(=O)C1CCCN(Cc2ccccc2)C1 (stereo not drawn)	none (no result: FMDV antiviral)
COc1cccc(Cn2c(=O)c(-c3cccc(C#N)c3)nc3cnc(N4CCN(C)CC4)nc32)c1	none (no result: Cycloheximide cs, HCV inh, MARV entry inh, Shiga inhibitor, Lassa entry inh)
COc1ccc(CCNC(=O)CCSc2nc(-c3ccco3)cc(C(F)(F)F)n2)cc1OC	HCV inh 5.6µM, MARV entry inh inconclusive
O=C(CSc1nnc(NC(=O)c2ccccc2F)s1)NC1CCCC1	Cycloheximide cs 27, Shiga inhibitor 65
CS(=O)(=O)N1CCN(c2ccc(NC(=O)CSc3ccc(Cl)cc3)cc2)CC1	none (no result: FMDV antiviral)
CCOC(=O)c1cn2nc(N3CCCCC3)ccc2n1	MARV entry inh inconclusive, Lassa entry inh inconclusive
O=C(Nc1nc(-c2cccs2)c(-c2cccs2)s1)C1(c2ccccc2)CC1	FMDV antiviral inconclusive, MARV entry inh inconclusive, Lassa entry inh inconclusive
Cc1cccc(-c2nc3scc(CCNS(=O)(=O)c4ccc(F)cc4C)n3n2)c1	none (no result: Cycloheximide cs, HCV inh, MARV entry inh, Shiga inhibitor)
Cc1nnnn1/C(=C\c1ccccc1)C(=O)OCC(=O)N(C)C1CCS(=O)(=O)C1 (stereo not drawn)	none
CC(=NCc1ccncc1)C1=C(O)c2ccccc2C1=O	Cycloheximide cs 17.8, Shiga inhibitor 75.6 (no result: FMDV antiviral, Lassa entry inh)
Cc1cccc(N2CCN(C(=O)c3cc4ccccc4oc3=O)CC2)c1C	Cycloheximide cs 19.5 (no result: MARV entry inh, Lassa entry inh)
COC(=O)c1ccc(NC(=S)Nc2ccc3ccccc3c2)cc1	none
O=C(C1CCN(S(=O)(=O)c2cccs2)CC1)N1CCN(c2ccccc2)CC1	MARV entry inh inconclusive
CCCCN1C(=O)/C(=C/C=C2\SCCN2C)SC1=S	Cycloheximide cs 33, Shiga inhibitor 67
O=C(NCCCCc1ccccc1)Nc1ccc(F)cc1	HCV inh inconclusive, Shiga inhibitor 31.1 (no result: MARV entry inh, Lassa entry inh)
COc1ccc(CC(=O)OC(C)CN2CCOCC2)cc1 (stereo not drawn)	none
O=C(COC(=O)CNC(=O)c1ccccc1)Nc1ccccc1Cl	none
CCOC(=O)C(=CN=C(N)Nc1nc2ccccc2o1)C(=O)OCC	Cycloheximide cs 14, MARV entry inh inconclusive, Shiga inhibitor 31
CCC1CN(C(=O)N2CCC(C(=O)NCCc3ccc(OC)cc3OC)CC2)c2cc(C)ccc2O1 (stereo not drawn)	FMDV antiviral 28µM (no result: Cycloheximide cs, HCV inh, MARV entry inh, Shiga inhibitor)
Cc1ccc(NC(=O)Cn2ccc(=O)[nH]c2=O)cc1	Cycloheximide cs 30.0
Cc1cc(NC(=O)c2cccc(C)c2[N+](=O)[O-])no1	none (no result: Shiga inhibitor)
Cc1[nH]n(-c2ccccc2)c(=O)c1/C=N/N(c1ccccc1)c1ccccc1	MARV entry inh inconclusive
CCOC(=O)C[C@H]1c2cc(C(F)(F)F)ccc2S(=O)(=O)N1C(C)C	none (no result: Cycloheximide cs, MARV entry inh, Shiga inhibitor, Lassa entry inh)
CNC(=O)c1nc(C)n(-c2cc(Cl)ccc2Cl)n1	Cycloheximide cs 29
Cc1cc(=O)nc2c3ccccc3n(CC(=O)NCCC3=CCCCC3)n12	Cycloheximide cs 40
Cc1cccc(NC(=O)CSc2nc(C)c(CC(=O)c3ccc(Br)cc3)c(C)c2C#N)c1C	MARV entry inh inconclusive
Cc1cccnc1NC(=S)Nc1ccc(F)cc1F	Cycloheximide cs 35.2, Shiga inhibitor 76.8
CS(=O)(=O)CCC(C(=O)Nc1ccc2c(c1)OCO2)N1Cc2ccccc2C1=O (stereo not drawn)	Cycloheximide cs 20.1 (no result: MARV entry inh, Lassa entry inh)
O=C(N1CCN(c2ccccn2)CC1)C(Cl)(Cl)Cl	Cycloheximide cs 27.5, Shiga inhibitor 33.9
COc1ccc(C(=O)Nc2cc3c(cc2N2CCOCC2)n(C)c(=O)n3C)cc1OC	Lassa entry inh inconclusive
CCOc1ccc(NC(=O)CSc2nnc(C(C)C)n2CC)cc1	none
Cc1ccc(NC(=O)C2(S(=O)(=O)c3ccc(Cl)cc3)CC2)c(Br)c1	HCV inh inconclusive, MARV entry inh inconclusive
O=C(CSc1nnnn1-c1ccccc1)c1cc2ccccc2oc1=O	MARV entry inh inconclusive
CC1(c2ccccc2)NC(=O)N(CC(=O)Nc2ccc(C(N)=O)cc2)C1=O (stereo not drawn)	none
